Data on 62 compounds can be found in PubChem BioAssay AID652104 (National Center for Advancing Translational Sciences (NCATS), 2013).

Out of some 410,000 compounds screened, about 7,200 (1.8%) were called active. Roughly 7% stayed inconclusive and do not appear here. The sample as a whole holds a higher share of actives than the screen did. A number with no mark means an inactive call. Calls come from the whole dose curve; as a rule, active = well fitted activation curve with a large enough effect; inconclusive = small, poorly fitted or top-dose-only effect, or another doubt; inactive = no such curve, though single readings can be large or run the other way.
Potency is the fitted concentration of half-maximal effect.

The nature of this test: qHTS of TDP-43 Inhibitors. For growth rescue (activation): % of control where 0% means no effect. Note: nearly all actives have a fitted effect of over 50% in size. The settings on record: TDP-43 expressing yeast growth rescue, BacTiter-Glo, 24 h; series mostly up to 46.1 µM; growth rescue (activation): at the top concentration. The essentials: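 Galactose-induced TDP-43 yeast, OD600=0.02, compound pinned; 24 hr, 30 deg C; BacTiter-Glo luminescence for growth. Inhibitors of TDP-43 toxicity read as activators.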
In the case of `CSc1ccc(CCNC(=O)C2CCN(c3nnc(-n4cccc4)s3)CC2)cc1`, the “growth rescue (activation)” value is 0%. On the same count and under the same terms, the result for `CC1=C(C(=O)N2CCN(c3cccc(C(F)(F)F)c3)CC2)C2(CCCCC2)OC1=O` reads 7.17%. `COc1ccc(OC)c(C(=O)c2ccc(Cl)cc2)c1`: the Potency was 12.6 µM (active). For the compound `Nc1c(-c2cccc(Cl)c2)cnn1-c1cccc([N+](=O)[O-])c1`, the Potency is 10 µM (active). In the case of `COc1ccc(CCNS(=O)(=O)c2cccc([N+](=O)[O-])c2)cc1`, the growth rescue (activation) is -3.92% [at 1.82 µM]. As for `Cc1cc(NC(=O)c2ccc(-c3ccc(Cl)cc3)o2)cc(-c2nc3ncccc3o2)c1O`, the “growth rescue (activation)” value is 12.2%. For `Cc1oc2cc(Br)c(O)c(Br)c2c1C(=O)c1ccccc1`, the Potency is 22.4 µM (active).

Take `CC(C)c1ccc(CC(=O)N2CCC2(C)C(=O)NS(=O)(=O)c2ccc(C(C)(C)C)cc2)cc1` (configuration not stated): the Potency is 22.4 µM (active). Consider `S=C(Nc1cccc(Br)c1)N1CCn2cccc2C1c1cccnc1` (configuration not stated), for which the “growth rescue (activation)” value was 14.8%. For `NNC(=O)c1ccc(COCC(F)(F)C(F)F)cc1`, the “growth rescue (activation)” value is -5.08%. `Cc1ccc(-n2c(SCC(=O)Nc3cccc(F)c3)nc3c(oc4ccccc43)c2=O)cc1C`: the “growth rescue (activation)” value is 6.78%. The same measure, in the same setting: the result for `O=S(=O)(NCCc1ccccc1)c1ccccc1` reads 12.3%; that for `CCCn1c2ccccc2c2cnn(CC(=O)NCC3CCN(Cc4ccc(C)cc4)CC3)c(=O)c21`, -16.2%. Turning to `O=C(COC(=O)/C=C/c1cccc(Cl)c1)NCc1cccs1`, the Potency was 20 µM (active). For the compound `O=C(Nc1cccc(C(=O)O)c1)/C(=C\c1ccccc1)NC(=O)c1ccc(Br)o1`, the “growth rescue (activation)” value is -9.24%.

Regarding `CCc1nnc(SCC(=O)Nc2cc(OC)ccc2OC)nc1CC`, the “growth rescue (activation)” value is 31%. Take `O=C(Cc1ccc(Cl)cc1)NCC(c1cccs1)S(=O)(=O)c1ccc(Cl)cc1` (configuration not stated): the growth rescue (activation) is 0.548% [at 9.22 µM].

Take `CC(C)c1ccc(NS(=O)(=O)c2ccc3[nH]cc(C(=O)NC4CCCC4)c(=O)c3c2)cc1`: the “growth rescue (activation)” value was 0%. For `Cc1ccn2c(Nc3ccc4c(c3)OCCO4)c(-c3ccc(C)s3)nc2c1`, the “growth rescue (activation)” value was -8.94%. With `Cc1cc2c(cc3c(SCc4nc(-c5ccccc5)oc4C)nnc(C)n32)o1`, the Potency was 17.8 µM (active).

Take `COc1cc(C(=O)Nc2ccc(-n3c(C)nc4ccccc4c3=O)cc2)cc(OC)c1OC`: the “growth rescue (activation)” value was 0%.

Turning to `CCOC(=O)c1cnc2c(C)cc(C)cc2c1Nc1ccc(N2CCOCC2)cc1`, the “growth rescue (activation)” value was 22.4%. For the compound `CC(=O)Nc1cc(C(=O)NCc2ccc(F)cc2Cl)ccc1Sc1ccc(Cl)cc1`, the Potency is 11.2 µM (active). As to `COc1cn(CC(=O)Nc2cccc(C)c2C)c(CN2CCCCC2)cc1=O`, the “growth rescue (activation)” value was 8.28%. Still for that read-out and setting: the result for `O=S(=O)(c1ccccc1)N1CCC(c2ccccc2)CC1` reads 0.641%; that for `COc1ccc(C2=NC3(CCCCC3)N(CC(=O)Nc3ccc(C(C)C)cc3)C2=O)cc1`, 19.3%; that for `COc1ccc(CCNc2nc(-c3ccc(Cl)cc3)cc(C(F)(F)F)n2)cc1OC`, -4.55%. Turning to `O=[N+]([O-])c1cc(-c2nc(-c3ccccc3)no2)ccc1NCc1ccco1`, the “growth rescue (activation)” value was 6.16%. On the same count and under the same terms, the result for `CCOc1ccc(Nc2ncnc3scc(-c4ccc(OC)cc4)c23)cc1` reads -16.3%. For the compound `O=C(CSc1nnnn1-c1ccc(O)cc1)c1ccc(F)cc1`, the “growth rescue (activation)” value is 17.1%. Turning to `CCN1CCN(C(=O)CN(C)S(=O)(=O)c2ccc3ccccc3c2)CC1`, the “growth rescue (activation)” value was 4.91%. For `COC(=O)c1sc(=S)n(-c2ccc(Cl)cc2)c1C`, the Potency was 12.6 µM (active). In the case of `Cc1cc(NC(=O)CSc2nccn2-c2ccc([N+](=O)[O-])cc2)no1`, the “growth rescue (activation)” value is 20.5%. On the same count and under the same terms, the result for `CCOC(=O)c1ccc(NC(=O)CCS(=O)(=O)c2ccc3c(c2)oc(=O)n3C)cc1` reads 21.4%. With `O=C(Nc1ccc(OC(F)(F)F)cc1)c1cc2c(=O)n3ccccc3nc2s1`, the “growth rescue (activation)” value was 7.86%. With `CCc1ccccc1N(C)C(=O)C1CCCN(c2ncnc3onc(-c4ccc(F)cc4)c23)C1` (configuration not stated), the “growth rescue (activation)” value is 13.9%. As to `O=S(=O)(c1cccc(C(F)(F)F)c1)N1c2ccccc2-n2cccc2C1c1cccnc1` (configuration not stated), the Potency was 25.1 µM (active).

Take `CC(C)c1ccc(NS(=O)(=O)c2cn(C)c(=O)n(C)c2=O)cc1`: the Potency was 20 µM (active).

As for `COc1cc2c(cc1OC)C(c1cccc([N+](=O)[O-])c1)=NCC2`, the “growth rescue (activation)” value was -0.116%. Consider `Cc1cccc(NC(=O)Cn2nc(-c3ccc(Cl)cc3)c3ccccc3c2=O)c1`, for which the “growth rescue (activation)” value is 21.9%. The same measure, in the same setting: the result for `Cc1oc2ccc(O)c(CN3CCC(C)CC3)c2c1C(=O)Nc1ccccc1` reads 18.6%; that for `CCOc1cc(/C=C2\SC(N3CCCC(C)C3)=NC2=O)ccc1O` (configuration not stated), -3.68%; that for `Cc1cccc(NC(=O)CSc2nnc(CNC(=O)c3cccc(C)c3)n2-c2ccccc2)c1`, -2.58%. As to `Nc1ccccc1Sc1ccc(C(F)(F)F)cc1[N+](=O)[O-]`, the Potency was 11.2 µM (active).

As to `COc1ccc(CNC(=O)c2ccc3oc(C(C)C)nc3c2)cc1`, the “growth rescue (activation)” value is 0%. As to `COc1ccc(Br)cc1CN(C)CC(=O)Nc1cc([N+](=O)[O-])ccc1OC`, the “growth rescue (activation)” value is 0.246%. For `CC(C)(C)Cc1c(C2CCCCC2)nc2ccc(Br)cn12`, the Potency was 28.2 µM (active). On to `CCc1ccc(NC(=O)c2cc3c(=O)n(Cc4cccnc4)ccc3nc2C)cc1`, for which the “growth rescue (activation)” value was 6.57%. Turning to `Cc1ccc(S(=O)Cc2ccc(C(=O)N3CCN(C4CCCCC4)CC3)o2)cc1` (configuration not stated), the “growth rescue (activation)” value is -22.5%. Still for that read-out and setting: the result for `COCCNC(=O)CSc1c(C)cnc2c1c(=O)n(C)c(=O)n2C` reads 12.2%; that for `COc1ccccc1C1C(C(=O)N2CCCCC2)=C(C)Nc2nc3ccccc3n21` (configuration not stated), 15.8%. Still for that read-out and setting: the result for `Cc1ccc(S(=O)(=O)NCc2cn3ccsc3n2)c(C)c1` reads -1.93%. As for `Cn1nnnc1SCCNCc1ccc(Cl)c(Cl)c1`, the “growth rescue (activation)” value is 10.9%. Still for that read-out and setting: the result for `CCc1nc(Nc2ccc3nccnc3c2)c2oc3ccccc3c2n1` reads -11.4%; that for `CCOC(=O)Cc1csc(SCc2cc(=O)oc3cc(O)ccc23)n1`, 11%; that for `CCSc1nnc2c(n1)OC(c1ccc(OCC(=O)O)cc1)Nc1ccccc1-2` (configuration not stated), -36.7% [at 9.22 µM]. For `Cc1cc(C)c(NC(=O)c2cc3sc(Cl)cc3n2C)c(C)c1`, the “growth rescue (activation)” value was 3.84%.

For `COc1ccc(OCC(=O)NCCS(=O)(=O)N2CCN(c3ccc(F)cc3)CC2)cc1`, the “growth rescue (activation)” value was -10.2%.

For the compound `CCn1c(CSCc2c(Cl)cccc2Cl)n[nH]c1=S`, the Potency is 11.2 µM (active). As to `COc1cc(NC(=O)CN2CCN(S(=O)(=O)c3ccc(Br)cc3)CC2)cc(OC)c1`, the “growth rescue (activation)” value is -18.8%. The same measure, in the same setting: then `COc1ccc(N2CCN(C(=O)C3CCCN(C(=O)c4cc5sccc5n4C)C3)CC2)cc1` (configuration not stated), with 9.85%. The same measure, in the same setting: then `CCc1ccccc1NS(=O)(=O)c1ccc2nc(-c3ccccc3)[nH]c2c1`, with 23%.
